# Among all 48,000 compounds or so, about 13,000 (27%) showed an effect of 50% or more. This is one part of the list.
# Test system: Wolbachia pipientis
# Test: Anti-Wolbachia Cell-Based Screen
# Format: functional
# Parameters: scale not given: in the data most compounds retested in dose-response had high values
# Conditions: 5 µM
row,SMILES,Percent Effect
1,Cc1cc(S(=O)(=O)Nc2cccc(I)c2)sc1C(=O)O,5.422%
2,O=C(CNC(=O)Nc1cccc(Cl)c1SC(F)F)NC1CC1,-13.14%
3,N#Cc1ncn(CCC(=O)Nc2cccc(Cl)c2)n1,93.03%
4,O=C(O)Cc1cccc(-n2ccnc2-c2ccc(Cl)s2)c1,1.594%
5,O=C(Cc1csc(-c2ccc(Cl)cc2)n1)NC(C(=O)O)c1ccccc1 (configuration not stated),14.14%
6,CN1CCN(CCCNC(=O)c2cc(Cl)c3c(c2)OCO3)CC1,11.84%
7,Cc1n[nH]c(C)c1NC(=O)CN(CC(O)c1ccc(F)cc1)C1CC1 (configuration not stated),-1.217%
8,CC(C)Oc1ccc(C(=O)N2CCC(Nc3cccnn3)CC2)cn1,123.7%
9,Cc1cccc(N2CCN(C(=O)Nc3cnn(CC(N)=O)c3)CC2)c1,-8.219%
10,CCN1CCC(=O)N(C)Cc2cc(F)ccc21,110.2%
11,O=C(CCSc1ccccc1)NS(=O)(=O)c1ccc2c(c1)OCCO2,13.89%
12,CCNC(=O)CNC(=O)Nc1cccc(Cl)c1SC(F)F,-15.46%
13,Cc1cc(CC(C)NC(=O)c2cccc(CC3CCNCC3)c2)[nH]n1 (configuration not stated),-1.026%
14,CC(=O)c1cc(C(=O)N2CCC3(CC2)Nc2ccccc2NC3=O)cs1,16.29%
15,CN1CC2(CCN(C(=O)C3CCC3)CC2)COc2ccccc2S1(=O)=O,97.81%
16,Cn1cc(CN2CCc3c(nnn3C)C2COCc2ccccc2)cn1.O=C(O)C(F)(F)F (configuration not stated),-8.957%
17,CN(Cc1ccc(F)cc1)C(=O)NCC1(N2CCOCC2)CCSC1 (configuration not stated),-20.26%
18,COc1ccccc1OCc1cc(C(=O)N2CCC(NC(C)=O)C2)n[nH]1 (configuration not stated),-14.62%
19,C[C@H](O)CNc1cc(-c2cn[nH]c2)ncn1,139.4%
20,CCC(CC)C(=O)NCCc1ccn(-c2ccccc2)n1,133.4%
21,CC(CNC(=O)OC(C)(C)C)N(C)C(=O)COc1ccccc1C#N (configuration not stated),101.4%
22,CCc1nsc(N2CCn3c(nnc3C(F)(F)F)C2)n1,3.315%
23,O=C(c1ccsc1)N1CCc2c(CNc3ncccn3)n[nH]c2C1,-3.042%
24,CCc1ccc2nc(C)cc(C(=O)NC3CCCCNC3=O)c2c1 (configuration not stated),-55.41%
25,CC(C)n1cnnc1CN(C)C1CCCNC1 (configuration not stated),-12.15%

row,SMILES,Percent Effect
1,O=C(Nc1cccnc1)C1=Cc2ccccc2OC1,18.82%
2,O=C([C@@H]1CCO[C@@H]2CCN(CC3CC3)C[C@H]21)N1CCCC1,-26.98%
3,Cn1ccc(C(=O)N2CCN(c3nccs3)CC2)cc1=O,97.2%
4,COCCC1(CNC(=O)NC2CCCN(C)C2)CC1 (configuration not stated),-18.26%
5,COc1ccccc1C(C#N)NC(=O)c1cccc2c1oc(=O)n2C (configuration not stated),-5.303%
6,Cc1csc(C2(NC(=O)NCCN3CCOCC3)CCCC2)n1,-11.69%
7,CCCn1nc2c(cc1=O)CN(Cc1cc(C)on1)CC2,-1.057%
8,O=C1NC(c2ccccc2)=N[C@@]12CC[C@@H]1CN(S(=O)(=O)C3CC3)C[C@@H]12,2.973%
9,O=C(NCC1CC1)[C@H]1C[C@H]2OCC[C@H]2N(Cc2ccsc2)C1,-7.335%
10,O=C(NCc1cc2n(n1)CCCN(Cc1ccc(CO)o1)C2)C1CCC1,-16.23%
11,O=C(c1ccn(-c2cccc(F)c2)n1)N1CCN(CC2CC2)CC1,1.903%
12,CN(C)C(=O)C1CCN(C2CCN(CC3CC3)CC2)CC1.O=C(O)C(F)(F)F.O=C(O)C(F)(F)F,109%
13,CCc1nnc2n1CCN(CC(=O)Nc1cc(C)on1)C2,-12.71%
14,CC(=O)N1Cc2ccccc2OC2(CCN(C(=O)C3CC3)CC2)C1,187.7%
15,CN1CCO[C@@H]2CN(C(=O)NCc3ccccc3)CC[C@@H]2C1.O=C(O)C(F)(F)F,100.3%
16,Cc1cc(C(=O)N2CCOC[C@H](Oc3cnccn3)C2)c(C(F)(F)F)o1,1.166%
17,CCCc1nc(CN2CCOC(Cn3cncn3)C2)no1 (configuration not stated),3.436%
18,Cc1cc(C(=O)N2CC[C@@H]3CO[C@@H](CN4CCCC4)[C@@H]3C2)no1,-4.858%
19,CCC[C@H]1CN(S(=O)(=O)c2c(C)noc2C)C[C@@H]1N,-20.84%
20,Cc1nc(CN(C)C(=O)c2cccc(CC3CCNCC3)c2)no1,-18.2%
21,CC(C)c1ncc2c(n1)CN(c1ncnc3[nH]ccc13)CC2,96.63%
22,Cc1cncc(C2CCCN2CC(N)=O)n1 (configuration not stated),143.4%
23,COc1cc(C(=O)NC(CC(=O)O)c2cccs2)cc(Cl)c1OC (configuration not stated),14.71%
24,Cc1nc(C)n(C2CCCN(C(=O)c3cn4c(C)cccc4n3)C2)n1 (configuration not stated),8.927%
25,CCc1cc(CNC(=O)NCC(c2ccco2)N2CCCC2)[nH]n1 (configuration not stated),-1.193%

row,SMILES,Percent Effect
1,Cc1nc(CN(C)C2CCN(Cc3nc4c(F)cccc4[nH]3)C2)no1 (configuration not stated),95.7%
2,Cc1ccc(CNC(=O)Cn2c(=O)c3cccnc3n2C)cc1F,105.8%
3,CC(NCc1cccnc1)c1cc2c(cc1Br)OCCO2 (configuration not stated),-3.161%
4,COc1cccc(OCC2CCCN(C(=O)c3cc(C)n[nH]3)C2)c1 (configuration not stated),-67.83%
5,CC(C)c1noc(C2CCCN2C(=O)CN2CCc3ccccc32)n1 (configuration not stated),-3.468%
6,CN(C)C(=O)N1CCC2(CC1)NC(=O)c1ccccc12.Cl,-7.31%
7,c1cncc(-c2cccc(-c3ccn(CCN4CCCCC4)n3)c2)c1,18.24%
8,Cc1ccc2nc(C)c(C)c(C(=O)N3CCS(=O)(=O)CC3)c2c1,7.171%
9,CC(CCS(C)(=O)=O)NC(=O)NCc1ccc2c(c1)CCC2 (configuration not stated),5.194%
10,O=C(COC1CCCC1)N1C[C@@H]2COC[C@]2(COc2cccnc2)C1.O=C(O)C(F)(F)F,91.64%
11,CN(Cc1cc(C(C)(C)C)n[nH]1)C(=O)c1ccc2nccn2c1,54.27%
12,CCCS(=O)(=O)N1CCC2(CC1)CN(c1ccccn1)CCO2.O=C(O)C(F)(F)F,3.761%
13,CCS(=O)(=O)N1CCc2nc(C3CCN(C(=O)C4CC4)C3)nc(O)c2C1 (configuration not stated),88.69%
14,Cc1ccc(CN2CCCC3(CCN(Cc4ccc(C)o4)C3)C2)o1 (configuration not stated),14.2%
15,CC(C)c1nccn1C1CCCN(C(=O)c2cn3cccnc3n2)C1 (configuration not stated),106.5%
16,COc1ccnc(NC2CCN(CC(=O)Nc3ccccc3)CC2)n1,-1.982%
17,CC(C)(C)OC(=O)N1CCN(c2ccc(F)cc2)CC1C(=O)O (configuration not stated),89.96%
18,Cc1c(I)cccc1C(=O)NCc1nnc[nH]1,-11.57%
19,O=C(NC1CC1)[C@@H]1CCO[C@@H]2CCN(C3CCOCC3)C[C@H]21.O=C(O)C(F)(F)F,-6.605%
20,COCCN1CCO[C@H]2CCN(C(=O)c3cccs3)CC[C@@H]21.O=C(O)C(F)(F)F,9.308%
21,CCc1cccc(NS(=O)(=O)c2cc3c(c(C(=O)O)c2)OCCO3)c1,10.09%
22,CN1CCC(c2cccc(Cc3ccccc3)n2)CC1,111.8%
23,COCc1cnc2n1CCN(S(=O)(=O)N(C)C)C2C (configuration not stated),6.284%
24,CN(C)CCOc1cc(NC(=O)COCC(F)(F)F)ccn1,0.1628%
25,O=C(c1coc2ccccc12)N1CCS(=O)(=O)CC1,0.973%

row,SMILES,Percent Effect
1,CCOc1ccccc1OC1CCN(C(=O)c2cc[nH]n2)CC1,-11.18%
2,CN(C)C(=O)N1CCc2c(nnn2C)C1COCc1ccccc1 (configuration not stated),-4.916%
3,Cc1ccnc(C2(C)CCCN2S(=O)(=O)c2c(C)noc2C)n1 (configuration not stated),125.2%
4,Cn1c(N)nnc1SC1CCCN(c2ccccc2F)C1=O (configuration not stated),-7.514%
5,CS(=O)(=O)c1cccc(S(=O)(=O)NC(=O)CCC2CCCCC2)c1,-13.77%
6,COCCN1CCC(NCc2ccc(C#N)cc2)C1 (configuration not stated),-5.015%
7,CC(C)(C)c1nnc(CN2CCOC(Cn3cncn3)C2)o1 (configuration not stated),5.198%
8,Cc1cc(C)n(C2CCN(C(=O)CN3C(=O)CSc4ccccc43)C2)n1 (configuration not stated),-2.821%
9,CNC(=O)C1(c2cnccn2)CCCN1C(=O)c1c(F)cccc1F (configuration not stated),94.23%
10,Cc1ncc(Cl)c(C(=O)N2CC(=O)N(C)c3ccccc32)n1,-4.054%
11,CN(C)C(=O)NC1COC2(CCN(S(=O)(=O)c3ccccc3)CC2)C1 (configuration not stated),5.169%
12,CN1C[C@H]2CN(C(=O)c3ccc4c(c3)OCO4)CCN2C1=O,3.165%
13,CN(C(=O)c1ncn2c1CN(C)S(=O)(=O)c1ccccc1-2)C1CC1.O=C(O)C(F)(F)F,110.5%
14,Cc1ccc(CNC(=O)NC2CCN(CC(F)F)CC2)cc1,-0.1084%
15,Cc1ccc(C2CCCN(S(C)(=O)=O)C2)nc1 (configuration not stated),144.7%
16,CCOC[C@@]12CCC[C@@H]1CN(C(=O)c1ccc(OC)cc1)C2,116.5%
17,COc1ccc(OC2CCN(C(=O)[C@@H](N)Cc3c[nH]cn3)CC2)cc1,108.9%
18,COCc1nc2cc3c(cc2c(=O)o1)OCCCO3,-7.292%
19,COC[C@H]1CN(CC2CC2)C(=O)[C@@H]2CCN(Cc3ccoc3)CC[C@H]12.O=C(O)C(F)(F)F,-27.64%
20,CN1CCOC(CNC(=O)CCCOc2ccccc2F)C1 (configuration not stated),-10.92%
21,Cc1cc(C(=O)NCc2ccccc2CN(C)Cc2ccco2)on1,21.5%
22,COc1ccc(-c2noc(C3CCS(=O)(=O)C3)n2)cc1OC (configuration not stated),-2.853%

# Reference: ChEMBL document CHEMBL3988442, “University of Dundee, Small-Polar-MMV Screening Library” (2021)
